The values below come from PubChem BioAssay AID777 (Sanford-Burnham Center for Chemical Genomics, 2007).

About 19,000 (20%) of roughly 96,000 compounds were called active. A selection follows. Values without a mark were called inactive.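 Rule for the calls: active = blocking of liver enzyme CYP2C9 beyond about 50% at 5 µM (limit read from the data); inactive = the rest.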

For the assay, the target named is Cytochrome P450 2C9 (Homo sapiens) (UniProt P11712). Briefly: blockers of cytochrome P450 2C9 activity – biochemical, luminescence, ADME assay, primary screen (AID 777). The settings on record: CYP2C9 Supersomes, luciferin-H conversion, at 5 µM, active compounds read high.
Cytochrome P450 2C9 (Homo sapiens), sequence (P11712 whole entry, looked up): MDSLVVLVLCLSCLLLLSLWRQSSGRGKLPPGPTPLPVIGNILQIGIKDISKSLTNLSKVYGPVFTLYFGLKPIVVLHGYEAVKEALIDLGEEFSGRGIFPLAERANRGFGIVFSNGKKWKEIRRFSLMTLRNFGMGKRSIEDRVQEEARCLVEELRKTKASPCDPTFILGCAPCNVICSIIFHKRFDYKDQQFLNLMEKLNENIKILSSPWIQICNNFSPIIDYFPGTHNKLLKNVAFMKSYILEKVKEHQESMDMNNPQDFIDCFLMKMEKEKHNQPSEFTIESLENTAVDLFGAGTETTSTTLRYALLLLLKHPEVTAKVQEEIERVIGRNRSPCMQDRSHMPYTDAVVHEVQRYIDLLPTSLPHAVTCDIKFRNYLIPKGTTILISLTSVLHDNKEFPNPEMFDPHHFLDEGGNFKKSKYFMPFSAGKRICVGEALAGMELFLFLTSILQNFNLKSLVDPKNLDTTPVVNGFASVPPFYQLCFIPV
Take `COc1ccc(C(=O)CSc2n[nH]c(N)n2)cc1`: the inhibition (in general, the relative decrease from the control value, in per cent) is 2.8%.
As for `Cc1ccc(C(c2nnnn2CS(=O)(=O)c2ccc(C)cc2)N2CCC(C)CC2)cc1` (configuration not stated), the inhibition was -18.8%.
On to `Cc1ccc(-c2noc(CCC(N)=O)n2)cc1`, for which the inhibition is 6.1%.
Next, `Cc1ccc(-c2nn(C(C)(C)C)c3ncnc(N)c23)cc1`: 25.5%; `CCCOC(=O)c1[nH]c2c(c1C)C(=O)CC(c1cccs1)C2` (configuration not stated): 72.3% (active).
The value for `CC1(C)CC(=O)C(C=NCCN2CCN(C(=S)Nc3cccc(Cl)c3)CC2)=C(O)C1` was 51.8% (active); that for `CCS(=O)(=O)NCCc1ccc(OC)c(OC)c1` was 0.1%; that for `CCCCC(=O)Nc1ccc(C(=O)NCCCn2ccnc2)cc1` was 33.7%.
Next, `S=C(NCCC1=CCCCC1)Nc1ccccc1`: 14.4%.
As for `CCCC(=O)Nc1nc2ccc(NC(=O)c3cccnc3)cc2s1`, the inhibition was 27.5%.
The value for `CC(=O)c1c(C)[nH]c(C(=O)NCc2ccc(C)cc2)c1C` was 49.2%.
The value for `Cc1ccc(Oc2nc3ccccc3n3c(C)nnc23)cc1` was 13.5%.
The value for `CC(=O)Oc1ccc(C)cc1N1C(=O)c2ccc(C(=O)O)cc2C1=O` was -17.9%; that for `O=C(Nc1ccc(Br)c2cccnc12)c1ccc(Cn2cc([N+](=O)[O-])cn2)o1` was -72.9%.
Take `COC(=O)c1[nH]c2ccccc2c1NC(=O)CN1CCCc2ccccc21`: the inhibition was 88.7% (active).
The value for `Cc1ccc(C)c(S(=O)(=O)N2CC(=O)Nc3ccccc32)c1` was 12.1%.
With `CCC1=C/C(=C\c2ccc3c(c2)OCO3)C(=O)S1`, the inhibition is 16.7%.
The value for `COc1ccc(CCNS(=O)(=O)c2ccc(F)cc2)cc1OC` was 76.6% (active).
With `CSCCC(Nc1nc2ccccc2s1)C(=O)O` (configuration not stated), the inhibition is 25.8%.
Next, `O=C(NCc1ccc(Cl)c(Cl)c1)c1cccnc1`: 14.6%; `O=S(=O)(c1cccc2nonc12)N1CCN(c2cccc(Cl)c2)CC1`: 12.3%; `O=C(CN1CCOCC1)Nc1cc(Cl)ccc1Cl`: -138%.
The value for `CCSc1ncnc2c(C#N)c3n(c12)CCCCC3` was 17.9%; that for `NC(N)=N/N=C/c1ccc(OCc2ccc(Cl)cc2Cl)cc1` was -11.8%.
The value for `COc1ccc(N(C(=O)c2cccnc2)S(=O)(=O)c2ccc3c(c2)n(C)c(=O)n3C)cc1` was 86.2% (active).
`CCCNS(=O)(=O)c1ccc2c(c1)CCCN2C(C)=O`: the inhibition is 4.5%.
With `COc1ccc(C(=O)NC(=O)CSc2nnc(-c3ccco3)n2-c2ccccc2)cc1`, the inhibition is -13.3%.
The value for `CCOC(=O)Nc1ccc2c(c1)N(C(=O)CCN1CCN(CCO)CC1)c1ccccc1CC2` was -14%; that for `COc1cc(OC)c(-n2c(C)cc(C=O)c2C)cc1Cl` was 16.9%; that for `O=C(Nc1nncs1)c1ccccc1NS(=O)(=O)c1cccs1` was 76.4% (active).
Next, `O=C(Nc1ccc(Oc2ccccc2)cc1)c1ccco1`: 24.3%; `O=C(NCC1CCCO1)c1ccc2ccccc2n1` (configuration not stated): -36.5%; `CC12C(=O)N(n3cnnc3)C(=O)C1C1C=CC2C1` (configuration not stated): 1.9%.
Next, `CCCCNC(=O)c1onc(CSc2cccc(OC)c2)c1C(=O)O`: 82.5% (active); `COc1ccc(OC)c2[nH]c(=O)c(CCNC(=O)C(C)(C)C)cc12`: -7%.
With `CCOC(=O)N1CCC(Nc2c(NCCN3CCN(c4cccc(Cl)c4)CC3)c(=O)c2=O)CC1`, the inhibition was 0.8%.
Next, `CC(=O)c1cc(NC(=O)c2ccccc2)c(=O)oc1/C=C/N(C)C`: 46.8%; `CCn1c(NCCc2ccc(OC)c(OC)c2)nc2c1c(=O)n(C)c(=O)n2C`: 12.4%; `O=S(=O)(NCCOc1cccc2cccnc12)c1ccc(F)cc1`: -234%.
The value for `Cc1cc(C(F)F)n2nc(C(=O)Nc3ccc(S(=O)(=O)NC45CC6CC(CC(C6)C4)C5)cc3)nc2n1` was 24.7%.
Next, `Cc1cccc(C)c1NC(=O)N1CC=C(n2c(=O)[nH]c3ccccc32)CC1`: -1%.
With `CCOc1cc(C(=O)Nc2ncccn2)cc(OCC)c1OCC`, the inhibition was 3.1%.
Next, `CCOC1CS(=O)(=O)CC1OCC` (configuration not stated): -5.4%; `CCOc1cc(C(=O)N2CCc3cc(OC)c(OC)cc3C2)ccc1OC(F)F`: 30.7%.
The value for `CCOC(=O)C1Cn2c(nc3c(c2=O)C(C)(CC)Cc2ccccc2-3)S1` (configuration not stated) was 94.8% (active).
As for `CCc1c(C)nc2cc(C)[nH]n2c1=O`, the inhibition was 16.4%.
As for `COc1ccc(-n2nc3c(c2NC(=O)Cc2cccc(C)c2)CS(=O)C3)cc1` (configuration not stated), the inhibition was -1.9%.
Next, `COC(=O)c1c(NC(=O)c2cccs2)sc2c1CCCC2`: 58.4% (active); `CC(=O)Nc1nonc1-c1nc2ccccc2n1Cc1ccccn1`: 7.4%; `CC(N)C12CC3CC(CC(O)(C3)C1)C2` (configuration not stated): -4%.
Next, `CC1(C)Oc2ccc(C(=O)N3CCOCC3)cc2N(CC(=O)Nc2ccccc2)C1=O`: 45.6%.
The value for `COc1ccc(N(CCC#N)S(=O)(=O)c2ccc(Cl)cc2)cc1` was 19.8%; that for `O=C(c1ccc(=O)[nH]c1)N(Cc1ccco1)C1(C(=O)NC2CCCCC2)CCCCC1` was -8.6%.
On to `NS(=O)(=O)c1cccnc1Nc1cccc(Cl)c1`, for which the inhibition is 5.6%.
For `CC(C)(C)NC(=O)CN(Cc1cccs1)C(=O)CNS(=O)(=O)c1ccccc1`, the inhibition is 26.8%.
On to `CCOC(=O)N1CCN(Cc2nc3c(c(=O)n(C)c(=O)n3C)n2Cc2ccccc2)CC1`, for which the inhibition is 9.9%.
Consider `CC(C)CCNC(=O)C1CCCN(S(=O)(=O)c2ccc(F)cc2)C1` (configuration not stated), for which the inhibition was -10.8%.
The value for `Cc1nc2ccccc2cc1OCc1ccc(F)cc1` was 47.1%; that for `O=C(OC1CCCCC1=O)c1cccc(S(=O)(=O)NCc2ccccc2)c1` (configuration not stated) was 43.1%; that for `Cn1c(=O)c2c(nc(OCc3cccnc3)n2Cc2ccccc2)n(C)c1=O` was 52.4% (active).
The value for `O=C(OCC(=O)N1CCCC1)c1ccco1` was 5.6%.
Turning to `Cc1ccc(S(=O)(=O)NC(C)C(=O)Nc2ccccc2C(=O)N2CCCC2)cc1` (configuration not stated), the inhibition is 44.1%.
For the molecule `CC(C)(C)NC(=O)c1cc(NC(=O)c2ccco2)cc(NC(=O)c2ccco2)c1`, the inhibition was 64.8% (active).
Next, `CCCOc1ccc(Cn2c(O)cc(=O)[nH]c2=O)cc1`: -7.9%; `Cc1cccc(-c2noc(-c3ccc(F)cc3)n2)c1`: 8.5%.
In the case of `CC(C)(C)c1ccc(OC2=CS(=O)(=O)c3ccccc32)cc1`, the inhibition was 79% (active).
Next, `CCCOc1cccc(C(=O)Nc2nnn(CCC)n2)c1`: 38.6%.
Take `CC(C)(CNC(=O)c1cc(=O)[nH]c2ccccc12)N1CCOCC1`: the inhibition is 8%.
For the molecule `CCCS(=O)(=O)N1CCC(C(=O)NCCCN(C)Cc2ccccc2)CC1`, the inhibition was 20.7%.
With `O=C(CN1CCN(S(=O)(=O)/C=C/c2ccccc2)CC1)NC(=O)NCc1ccco1`, the inhibition was 40.2%.
For `O=S(N1CCCCCC1)C12CC3CC(CC(C3)C1)C2` (configuration not stated), the inhibition is 9.9%.
Next, `O=C1c2oc3ccccc3c(=O)c2C(c2cccc(O)c2)N1c1ccccn1` (configuration not stated): 4.2%.
Next, `CSc1nc(C)cc(SC(C(C)=O)C(=O)Nc2ccccc2)n1` (configuration not stated): 65.3% (active); `CC(=O)c1c(N)n(C)c(=O)n(C)c1=O`: 21.6%; `COc1ccc(CCN=C2SCC(=O)N2C)cc1OC`: 15.5%.
Take `CN(C)c1ccnc(Oc2ccc(F)cc2)c1C#N`: the inhibition is 40.8%.
Next, `N#CC1=C(N)Oc2cc(O)ccc2C1C1CCCCC1` (configuration not stated): 44.8%.
The value for `Cn1c(=O)c2c(ncn2CC(COCc2ccccc2Cl)OCc2ccccc2Cl)n(C)c1=O` (configuration not stated) was 21.3%; that for `CCOc1ccc(NC(=O)CC2NCCNC2=O)cc1` (configuration not stated) was -7%.
Next, `O=C(c1ccccc1)N1CCN(c2ccc([N+](=O)[O-])c(NCc3ccco3)c2)CC1`: 87.1% (active).
As for `Cc1cc(NC(=O)/C=C/C(=O)N(c2ccccc2C)C(C(=O)NC2CCCC2)c2ccc(F)cc2)no1` (configuration not stated), the inhibition is 25.2%.
Next, `O=C(CN1CCOCC1)Nc1c(-c2ccccc2)c2cc(Br)ccc2[nH]c1=O`: -15.8%; `CCNc1nc(SCCOc2ccccc2)nc(N(C)C)n1`: -4.3%.
The value for `CCOC(=O)c1sc2nc(CSCC(=O)OCc3ccc(C(=O)OC)o3)[nH]c(=O)c2c1C` was 54.4% (active).
Next, `CN(c1ccccc1)c1ccc(/C=c2\s/c(=C(/C#N)C(=O)C(C)(C)C)n(Cc3ccco3)c2=O)cc1`: 41.9%.
Regarding `CCn1c(CSc2nncn2-c2ccc(OC)cc2)nc2cc(S(=O)(=O)N(C)C)ccc21`, the inhibition was 50.1% (active).
For `COc1ccccc1Nc1ncc(C(C)=O)c(C)n1`, the inhibition was 18.7%.
Next, `CCN(CC)Cc1c(C(=O)OC)nnn1-c1nonc1N`: -22.1%; `O=C(NCCc1ccccn1)c1ccc(COc2ccccc2)o1`: 13.4%.
The value for `CCOc1cccc(C(=O)Nc2nnc(-c3cccs3)s2)c1` was -32.5%; that for `COc1ccc(NC(=O)CSc2nc(NS(=O)(=O)c3ccc(C)cc3)cc(=O)[nH]2)cc1` was 91.7% (active).
On to `COc1ccc(NS(=O)(=O)c2ccc(NC(=S)NC(=O)CC(C)C)cc2)cc1`, for which the inhibition was 54.8% (active).
Next, `COc1ccc(N2C(=O)CC(N3CCC(C(N)=O)CC3)C2=O)cc1` (configuration not stated): -20.9%; `Cc1nn(-c2ccccc2)c(CC(C)(C)C(=O)O)c1C(=O)O`: -10.3%; `ON=C1/C(=N\O)CC2(C/C1=N/O)OCCO2`: -14.6%.
The value for `Cc1cc(Oc2ccccc2)nc(N2CCOCC2)n1` was 26.5%.
Next, `CCc1ccccc1NC(=O)c1cccs1`: -6.7%; `CC1CCN(C(=O)Cn2cc(C(=O)c3ccco3)c3ccccc32)CC1`: 28.3%.
Take `COC(=O)c1ccc(NC(=O)CN(c2ccc(C)cc2)S(=O)(=O)c2c(C)n[nH]c2C)cc1`: the inhibition is 91.4% (active).
Next, `CCOC(=O)N1CCC(O)(c2cc(C)c(C)cc2C)CC1`: 67.1% (active).
The value for `CN(Cc1ccccc1)C(=O)CCNC(=O)Cn1cnc2ccccc2c1=O` was 24.9%; that for `O=C(O)c1cscn1` was -3.7%.
